Assay outcomes as filed in PubChem BioAssay.
IL1B secr inh: qHTS for Inhibitors of Inflammasome Signaling: IL-1-beta AlphaLISA Primary Screen | THP-1 LPS/ATP IL-1B secretion, AlphaLISA, 16 h; hits give low values | activity change, % at 57.5 µM | hit rate 4.7% among 360,000; in the data active = activity change below about -50%; inconclusive = mostly about -30% to -49%
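Secreted IL-1B measured by AlphaLISA bead assay after 16 h compound exposure of THP-1 cells; compounds (final up to 57.5 uM) added 1 h before LPS (250 ng/mL) and ATP (1.25 mM) stimulation; lower signal means less secretion.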
TDP1 cell noCPT: qHTS for Inhibitors of human tyrosyl-DNA phosphodiesterase 1 (TDP1): qHTS in cells in absence of CPT; DT40 Tdp1-/- hTDP1 cells, no CPT, ATP luminescence, 48 h; Potency, µM (top dose mostly 46.2 µM), for the others: top-dose activity change, negative = growth inhibition, actives largely listed as inhibitors; hit rate 15% among 420,000; AID 686978, 2013; also: potency is read from the fitted curve at half-maximal effect; nearly all actives have a fitted effect of over 55% in size
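Stably hTDP1-transfected Tdp1-null chicken DT40 cells were treated with library compounds minus camptothecin and grown for at least 48 hr at 37 °C, after which cellular ATP was quantified by luminescence.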
Six1-Eya2 inh: qHTS Assay for Inhibitors of the Six1/Eya2 Interaction; Homeobox protein SIX1 (Homo sapiens) + Protein phosphatase EYA2 (Homo sapiens), …; AlphaScreen GST-Six1/His-Eya2 binding, biochemical; hits give low values; activity change, % (test concentration not listed); hit rate 0.56% among 360,000; in the data active = activity change below about -65%; inconclusive = mostly about -30% to -63%
Target sequence (O00167 whole entry, looked up): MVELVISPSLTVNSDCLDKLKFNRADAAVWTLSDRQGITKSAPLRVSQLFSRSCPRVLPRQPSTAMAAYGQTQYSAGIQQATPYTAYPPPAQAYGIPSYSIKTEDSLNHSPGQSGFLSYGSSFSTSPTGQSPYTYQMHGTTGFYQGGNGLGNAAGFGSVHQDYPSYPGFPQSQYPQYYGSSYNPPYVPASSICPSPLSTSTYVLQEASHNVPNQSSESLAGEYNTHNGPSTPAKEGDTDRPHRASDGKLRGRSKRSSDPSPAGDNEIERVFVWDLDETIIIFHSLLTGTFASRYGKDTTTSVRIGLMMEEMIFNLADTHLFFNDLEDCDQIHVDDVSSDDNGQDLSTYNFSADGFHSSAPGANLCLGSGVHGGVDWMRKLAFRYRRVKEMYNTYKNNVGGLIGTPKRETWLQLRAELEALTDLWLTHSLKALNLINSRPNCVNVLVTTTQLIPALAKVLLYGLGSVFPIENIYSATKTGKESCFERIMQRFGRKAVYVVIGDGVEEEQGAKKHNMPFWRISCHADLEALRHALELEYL
Target sequence (Q15475 whole entry, looked up): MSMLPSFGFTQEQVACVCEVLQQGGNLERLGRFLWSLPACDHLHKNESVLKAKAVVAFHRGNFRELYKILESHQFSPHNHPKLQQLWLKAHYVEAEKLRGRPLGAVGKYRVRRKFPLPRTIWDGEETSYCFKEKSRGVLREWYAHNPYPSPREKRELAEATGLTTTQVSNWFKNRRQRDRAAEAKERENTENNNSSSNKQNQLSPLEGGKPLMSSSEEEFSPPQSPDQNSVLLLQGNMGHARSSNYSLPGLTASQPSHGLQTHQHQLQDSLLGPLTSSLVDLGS
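AlphaScreen with GST-Six1 and His-Eya2 (5X mix: 250 nM and 500 nM), glutathione donor and nickel acceptor beads; buffer 50 mM Tris pH 8.0, 300 mM NaCl, 1 mM TCEP; 1 h at 37 C in the dark.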
DT40 TDP1 CPT: qHTS for Inhibitors of human tyrosyl-DNA phosphodiesterase 1 (TDP1): qHTS in cells in presence of CPT. chicken DT40 Tdp1-/-;hTDP1 cells + 20 nM CPT, ATP luminescence, 48 h. Potency, µM (series often up to 46.2 µM), without a hit: top-dose activity change, negative = growth inhibition, usual class: inhibitors. hit rate 12% among 420,000. AID 686979, 2013; also: potency is read from the fitted curve at half-maximal effect; nearly all actives have a fitted effect of over 55% in size
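Cell growth measured by CellTiter-Glo luminescence after a minimum 48 h, 37 C compound exposure with 20 nM CPT in Tdp1-knockout DT40 cells stably expressing hTDP1, seeded 400/well; qHTS titration format.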
TDP1 block: qHTS Assay for Inhibitors of Tyrosyl-DNA Phosphodiesterase (TDP1); Potency, µM (series often up to 130 µM), for the others: top-dose activity change, negative = inhibition, actives largely listed as inhibitors; hit rate 0.28% among 350,000; recombinant TDP1, AlphaScreen DNA substrate cleavage; Tyrosyl-DNA phosphodiesterase 1 (Homo sapiens), Q9NUW8; also: potency is read from the fitted curve at half-maximal effect; nearly all actives have a fitted effect of over 40% in size
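Steps: enzyme plus compound, 15 min RT; add biotin/phosphotyrosine-FITC oligonucleotide (15 nM final), react 5 min; add donor/acceptor beads (10 ug/ml final), 10 min; read AlphaScreen. Tdp1 at 1 nM final.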
CtBP-E1A inh: qHTS Assay for Inhibitors of the CtBP/E1A Interaction. AlphaScreen GST-E1A/His-CtBP binding, 1536-well; hits give low values. activity change, % (no concentration beside the values). hit rate 0.49% among 340,000; in the data active = activity change below about -65%; inconclusive = mostly about -30% to -63%
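GST-E1A and His-tagged CtBP (125 nM each as 5X stock) were preincubated with pin-transferred compound for 2 h at 37 °C in the dark, then glutathione donor and nickel acceptor beads were added for 1 h before AlphaScreen reading.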
Active calls of the source: *; ? = inconclusive; . = no result given; [ ] = dose if it differs, or a comment. The list is not random: actives were taken first. Their share in the collection is about 18%. Unless noted, calls follow the shape of the dose curve; as a rule, active = well fitted curve in the direction sought with a large enough effect; inconclusive = small, poorly fitted or top-dose-only effect, or another doubt; inactive = no such curve, though single readings can be large; an effect the other way counts as inactive or inconclusive. % is scaled to controls: 0 for no effect and ±100 for the full control effect.

SMILES	IL1B secr inh	TDP1 cell noCPT	Six1-Eya2 inh	DT40 TDP1 CPT	TDP1 block	CtBP-E1A inh
NC(=O)c1cccc(-c2ccnc3c2CC(C(=O)Nc2ccc(Cl)cc2)O3)c1 (centres undefined)	-3.2	13µM*	-0.1	23.1µM*	.	-8.3
C[C@H](NC(=O)OC(C)(C)C)C(=O)N/N=C/c1ccc2nccnc2c1	4.6	?	-23.3	-9.0%	9.6%	.
Cc1cc(NC(=O)CN2CCCCC2)no1	-0.2	-24.3%	-4.6	10.7%	1.3%	-2.7
Cc1cccc(C)c1NC(=O)N1CC=CCC1	-4.0	6.7%	4.1	-1.1%	.	4.0
Nc1c(Cl)cc(Cl)cc1C(=O)OCC(=O)N1CCCC1	0.4	-4.4%	4.4	-7.5%	-1.0%	4.1
O=C(Nc1ccc(S(=O)(=O)N2CCCCC2)cc1)c1ccc(Cl)nc1	-20.6	6.51µM*	-16.8	18.4µM*	-4.8%	-27.6
CC1CC(C)CN(C(=O)CCC(=O)Nc2nnc(C(C)C)s2)C1 (centres undefined)	6.6	-22.4%	6.3	9.5%	2.6%	0.0
NC(=O)c1ccccc1NS(=O)(=O)c1ccc(F)cc1	-12.7	-13.4%	2.4	-6.0%	-8.4%	0.8
COc1ccccc1CNC(=O)CCC(=O)N1CC(C)Sc2ccccc21 (centres undefined)	-27.6	?	1.3	18.4µM*	0.0%	-1.4
COC(=O)CCCNC(=O)OCc1ccc([N+](=O)[O-])cc1	9.2	1.1%	8.2	2.5%	3.1%	2.3
CC1CCN(CC(O)COC2CCC(C(C)(C)C)CC2)CC1 (centres undefined)	?	18.4µM*	0.5	23.1µM*	2.1%	-1.9
CCOc1ccc(NC(=O)CSc2ncc3c(n2)-c2ccccc2N(C)S3(=O)=O)cc1	.	6.4%	.	0.0%	2.6%	.
NC(=O)c1ccc(NC(=O)COC(=O)C2(c3cccc(F)c3)CCCC2)cc1	-13.1	25.9µM*	0.1	?	1.2%	.
Cc1nnc(SCC(=O)Nc2ccc3c(c2)OCCO3)n1N	9.4	-7.2%	10.3	-1.9%	1.0%	-1.4
C=C(NC(=O)C(=C)NC(=O)c1csc(C2=NC3c4csc(n4)C4NC(=O)c5csc(n5)C(C(C)(O)C(C)O)NC(=O)C5CSC(=N5)C(=CC)NC(=O)C(C(C)O)NC(=O)c5csc(n5)C3(CC2)NC(=O)C(C)NC(=O)C(=C)NC(=O)C(C)NC(=O)C(C(C)CC)NC2C=Cc3c(C(C)O)cc(nc3C2O)C(=O)OC4C)n1)C(N)=O (centres undefined)	.	5.17µM*	.	4.11µM*	5.3%	.
Cc1cc(C)nc(NC(=NCCc2c[nH]c3ccccc23)NC(=O)C(C)(C)C)n1	-0.6	14.6µM*	-1.0	?	.	-10.9
NC(=O)COC(=O)c1ccc(Cl)c(S(=O)(=O)N(Cc2ccccc2)c2ccc(Cl)cc2)c1	29.8	-6.5%	-6.5	1.0%	8.2%	-3.9
COc1ccc(C2(O)C(=O)Nc3ccc(C)cc32)cc1 (centres undefined)	25.1	4.1%	-9.9	6.6%	.	0.8
CC(=O)c1c(O)cc(C(C)C)n(-c2ccccc2)c1=O	20.2	-7.1%	-0.8	-4.1%	5.3%	-3.8
CNCCCOc1ccc(Cl)cc1C(C)(C)C	-71.9*	16.4µM*	3.8	?	10.8%	-3.1
Cc1nc2c(oc3ccccc32)c(=O)o1	26.2	-6.4%	-2.8	8.5%	-3.8%	-11.4
Cc1cc(C(=O)N2CCN(c3ncccn3)CC2)cs1	-6.0	-4.2%	1.2	-5.2%	4.4%	11.1
C/C(=N\NC(=O)c1ccc(Cl)cc1)c1cccc(NC(=O)c2cccnc2)c1	-66.4*	?	-5.1	?	7.6%	0.0
CC(=O)Nc1ccc(C(=O)COC(=O)Cc2ccsc2)c(F)c1	-6.0	-9.2%	9.9	5.6%	0.0%	34.8
CCC(C)/C=C/C1=CC2=C(Cl)C(=O)C3(C)OC(=O)C(C(=O)C(C)C(C)O)C3C2=CO1 (centres undefined)	-0.7	18.4µM*	-2.3	11.6µM*	?	-22.5
SMILES	IL1B secr inh	TDP1 cell noCPT	Six1-Eya2 inh	DT40 TDP1 CPT	TDP1 block	CtBP-E1A inh
O=C(Nc1ccc2c(c1)OCO2)C1Cc2c(-c3ccc4c(c3)OCO4)ccnc2O1 (centres undefined)	-2.3	6.51µM*	-22.2	6.51µM*	.	-18.5
CCn1cc([N+](=O)[O-])c(C(=O)N2N=C(c3cccc4ccccc34)CC2c2ccccc2O)n1 (centres undefined)	?	12.6µM*	-20.0	?	7.7%	-20.3
COC(=O)c1ccc2c(=O)n(CCCCCC(=O)N3CCN(c4cc(Cl)ccc4C)CC3)c(=O)[nH]c2c1	.	5.8µM*	.	7.31µM*	2.5%	.
CC(C)N(C(=O)[C@H]1C[C@H](CC(=O)NCc2cccc(C(F)(F)F)c2)C(=O)N2CCc3c([nH]c4cc(-c5ccco5)ccc34)[C@]12C)C(C)C	-67.4*	?	-17.1	?	2.6%[56.1 µM]	-11.6
Cc1nc2c(OCc3ccc(Cl)cc3)cccn2c1N(C)C(=O)CCC1CCCC1	11.6	23.1µM*	4.1	14.6µM*	.	-0.4
CC1CC(C(F)F)n2nc(C(=O)Nc3sc4c(c3C#N)CCC(C(C)(C)C)C4)nc2N1 (centres undefined)	74.9	?	1.1	?	7.7%	6.0
COc1ccc([C@H]2CC(=O)C=C(c3cc(Br)ccc3OC)C2)cc1	5.5	16.4µM*	-0.6	18.4µM*	0.8%	0.4
CC(C)NS(=O)(=O)c1ccc(CCC(=O)NCc2ccco2)cc1	7.3	-12.2%	-0.7	-20.9%	5.2%	4.7
CN(C)S(=O)(=O)c1cccc(NC(=S)N/N=C/c2cc(Br)ccc2O)c1	-72.7*	3.66µM*	-88.4*	2.59µM*	.	-93.8*
Cc1ccc(C(=O)/C=C/c2cc(Br)cc(Br)c2O)o1	?	29.1µM*	-17.4	-21.1%	.	.
CCCCN(CC)CCCNC(=O)Cn1ncc2c3ccccc3n(Cc3ccc(F)cc3)c2c1=O	.	-28.5%	.	?	0.0%	.
C(=N\Nc1nc2ccccc2s1)/c1ccco1	?	?	-11.9	-24.0%	-3.1%	9.3
Cc1nc2c(OCc3ccc(F)cc3)cccn2c1N(C)C(=O)CCC1CCCC1	-24.7	23.1µM*	-1.3	?	.	-8.2
CCN1CCN(c2ccc(NC(=O)CCc3c(C)nc4c(-c5ccccc5)c(C)nn4c3C)cc2)CC1	-62.0*	16.4µM*	-0.9	?	4.9%	-9.3
COc1ccc(OC)c(NC(=O)Cn2c(=O)cc(-c3ccccc3)c3c(C)nn(C)c32)c1	.	20.6µM*	.	?	-9.7%	.
Cc1ccc(S(=O)(=O)Nc2cccc3c2O[C@H](CN(C)Cc2ccccc2)[C@@H](C)CN([C@H](C)CO)C3=O)cc1	-6.8	16.4µM*	-0.4	?	0.7%	-2.7
COc1ccc2cc3c(N)nn(C(=O)c4ccc(Cl)c([N+](=O)[O-])c4)c3nc2c1	2.6	?	-3.5	?	-3.4%	-1.5
